# Measured values from PubChem BioAssay (EPA / NIEHS).
# Active and inactive are the calls of the source. Rule for the calls: active = hit-call score of the fitted dose curve at least 0.9, where 1 is the maximum; inactive = score below 0.9.
# Read-out: Tumor necrosis factor (Homo sapiens) (UniProt P01375)
# Assay: BSK_LPS_TNFa: BioMAP Diversity Plus: LPS Assay for Tumour Necrosis Factor alpha (TNFa) Biomarker Activity (AID 2283085)
# Settings: primary human HUVEC with PBMC; actives raise or lower the signal
# Experimental: BSK_LPS is a cell-based, multiplexed-readout assay that uses umbilical vein endothelium and peripheral blood mononuclear cells, a human vascular primary cell co-culture, with measurements taken at 24 hours after chemical dosing in a 96-well plate.BSK_LPS_TNFa is an assay component measured in the BSK_LPS assay. It measures TNF-a antibody related to regulation of gene expression using ELISA technology.Data from the assay component BSK_LPS_TNFa was analyzed into 1 assay endpoint. This assay endpoint, BSK_LPS_TNFa, was analyzed with bidirectional fitting relative to DMSO as the negative control and baseline of activity. Using a type of binding reporter, gain or loss-of-signal activity can be used to understand changes in the signaling as they relate to the gene TNF. Furthermore, this assay endpoint can be referred to as a primary readout, because this assay has produced multiple assay endpoints where this one serves a signaling function. To generalize the intended target to other relatable targets, this assay endpoint is annotated to the cytokine intended target family, where the subfamily is inflammatory factor.
# The levels of cell surface (or secreted, indicated by the prefix "s") biomarker endpoints were measured by ELISA. Overt cytotoxicity to cells in confluent adherent cultures (all systems other than the BT system) was assessed by measuring total protein levels using sulforhodamine B (SRB) staining in parallel cultures at the time of biomarker measurements, indicated as SRB endpoints. For proliferation assays for adherent cell types, individual cell types are cultured at sub-confluence and relative cell numbers quantified by SRB staining at time points optimized for each system (48 h: 3C and CASM3C systems; 72 h: BT and HDF3CGF systems; 96 h: SAg system). SRB was performed by staining cells with 0.1% SRB after fixation with 10% TCA and reading wells at 560 nm.Viability and proliferation of PBMC (T cells) was quantified by Alamar Blue reduction for the SAg and BT systems. For PBMC viability (referred to as PBMC Cytotoxicity within the assay endpoint names), cells were plated (75,000/well in a 96-well plate) and then chemical samples added for 1 h before addition of activators, SEB and TSST-1 (20 ng/mL final concentration each). Cells were incubated for 90 h. Then, Alamar Blue (20 uL/well) (Invitrogen, Cat DAL1100) was added for 6 h, and the plates were read with a fluorescence microplate reader at 546/580 nm (excitation/emission). For PBMC proliferation, cells were plated and activated as above but incubated for only 16 h prior to addition of Alamar Blue. Plates were read after 6 h.
# Tumor necrosis factor (Homo sapiens), sequence (P01375 whole entry, looked up): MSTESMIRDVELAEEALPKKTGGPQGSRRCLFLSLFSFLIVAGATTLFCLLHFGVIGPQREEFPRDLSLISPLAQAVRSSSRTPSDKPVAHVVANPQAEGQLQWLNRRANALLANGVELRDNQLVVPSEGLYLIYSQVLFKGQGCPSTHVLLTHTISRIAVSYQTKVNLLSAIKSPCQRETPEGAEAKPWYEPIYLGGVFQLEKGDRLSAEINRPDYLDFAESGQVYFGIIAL
SMILES,outcome,AC50
COc1ccc(OC(F)(F)F)cc1CN[C@H]1CCCN[C@H]1c1ccccc1,inactive,
O=C(O)c1cccnc1,inactive,
NC(=Nc1ccccc1)Nc1ccccc1,inactive,
O=C1O[C@H]([C@H](O)CO)C(O)=C1O,inactive,
CCN(CC)CCOc1ccc(C(=C(Cl)c2ccccc2)c2ccccc2)cc1,,11.8 µM (active)
CC1=C(C)S(=O)(=O)CCS1(=O)=O,inactive,
OCC(CO)n1cnc(-c2ccc(F)cc2)c1-c1ccnc(Oc2ccccc2)n1,,0.416 µM (active)
C=CCc1ccc(OC)c(OC)c1,,11 µM (active)
OCC(O)CO,inactive,
Cc1ccc(C(C)(C)C)c(O)c1,inactive,
CCCCC(CC)CO (stereo not given),inactive,
CC(=O)OC1CC(C)OC(C)O1 (stereo not given),inactive,
CC(C)c1cccc(C(C)C)c1,inactive,
Cc1ccc(-c2cc(C(F)(F)F)nn2-c2ccc(S(N)(=O)=O)cc2)cc1,,30.9 µM (active)
CC(=O)[C@@]1(O)CC[C@H]2[C@@H]3CCC4=CC(=O)CC[C@]4(C)[C@H]3CC[C@@]21C,inactive,
COc1ccc(C(=O)Nc2nc3ccccc3c(NCc3ccccc3)c2C#N)cc1,inactive,
CC(C)COC(=O)CCCCC(=O)OCC(C)C,inactive,
N[C@@H](Cc1c[nH]c2ccccc12)C(=O)O,inactive,
Cc1cc(SC2=C(O)C[C@@](CCc3ccc(N)cc3)(C(C)C)OC2=O)c(C(C)(C)C)cc1CO,,20 µM (active)
Cn1cnc2c1c(=O)[nH]c(=O)n2C,inactive,

SMILES,outcome,AC50
O=C(O)CN(CC(=O)O)CC(=O)O,inactive,
c1ccc2occc2c1,inactive,
O=C(O)c1[nH]n(-c2ccc(S(=O)(=O)O)cc2)c(=O)c1N=Nc1ccc(S(=O)(=O)O)cc1,inactive,
Cc1occc(=O)c1O,inactive,
CCCCCCCC(=O)OC,inactive,
CN(C)C(=O)NC1(c2ccccc2)CCN(CCC[C@]2(c3ccc(Cl)c(Cl)c3)CCCN(C(=O)c3ccccc3)C2)CC1,inactive,
CC(=O)CC(c1ccccc1)c1c(O)c2ccccc2oc1=O (stereo not given),,0.711 µM (active)
NC1CCCCC1,inactive,
CN(C)C(=O)NC1(c2ccccc2)CCN(CC[C@@]2(c3ccc(F)c(F)c3)CN(C(=O)c3ccccc3)CCO2)CC1,inactive,
S=c1[nH]c2ccccc2s1,inactive,
CC(=O)O,inactive,
CCCCCCC(CCCCCCCCCCC(=O)OCC(COC(C)=O)OC(C)=O)OC(C)=O (stereo not given),inactive,
CN(C)CCCN(C)CCCN(C)C,inactive,
CC(C)c1cccc(C(C)C)c1NC(=O)NS(=O)(=O)c1cc(C(C)(C)O)co1,inactive,
O=Cc1ccccc1C=O,,1.53 µM (active)
Cc1c(C)c2c(c(C)c1O)CCC(C)(COc1ccc(CC3SC(=O)NC3=O)cc1)O2 (stereo not given),,31.6 µM (active)
CC(C)(O)c1ccc(CNC(=O)c2cccnc2Oc2ccc(F)cc2)cc1,,0.598 µM (active)
C#CC(O)C(CC)CCCC (stereo not given),inactive,
CCCCCCCCCC[N+](C)(C)[O-],inactive,
CCc1nc(N)nc(N)c1-c1ccc(Cl)cc1,inactive,
